Experimental findings from PubChem BioAssay (NCATS) are described below.

The target in assay [1] is Cytochrome P450 3A4 (Homo sapiens) (UniProt P08684). The experiment in a line: qHTS Assay for Inhibitors and Substrates of Cytochrome P450 3A4 (AID 884). Also: potency is read from the fitted curve at half-maximal effect; nearly all actives have a fitted effect of over 50% in size. The method, boiled down: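 Luminescent readout of luciferin produced by CYP3A4 (20 nM) dealkylation of Luciferin-PPXE, 25 uM (its KM). NADPH-driven reaction ran 60 min at RT after 10 min compound preincubation; data scaled to 57 uM ketoconazole as 100% inhibition.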
For orientation: qHTS replaces the single test concentration by a dilution series.

The target is the same in assay [2]. The experiment in a line: qHTS Assay for Activators of Cytochrome P450 3A4 (AID 885). Also: nearly all actives have a fitted effect of over 65% in size. The procedure, abridged: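 Luminescent readout of luciferin formed from 25 uM Luciferin-PPXE (KM level) by 20 nM CYP3A4 in 200 mM KPO4, with 60 min NADPH-driven reaction at room temperature after 10 min compound exposure. Ketoconazole (57 uM) defined 100% inhibition.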
A short description of assay [3]: Confirmation and Secondary Assay for Modulators of Hemoglobin Beta Chain Splicing at IVS2 654 locus (AID 910).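 Also: HeLa cells stably carrying EGFP split by mutant beta-globin IVS2-654 intron; per-well total GFP intensity by laser scanning cytometry after 2-day treatment; % of control where 0% means no effect.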 The procedure, abridged: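 Readout: per-well total peak green fluorescence (488 nm ex, 500–520 nm em) from objects 5–250 µm, reflecting correct splicing of an EGFP-654 reporter. Compounds were applied for 2 days at 37 °C to overnight-plated HeLa EGFP-654 cells; controls were DMSO and 500 nM IVS2-654 PNA.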

Assay [4] can be described thus: Confirmation and Secondary Assay for Modulators of Hemoglobin Beta Chain Splicing at IVS2 705 locus (AID 930).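 Also: HeLa cells stably expressing the EGFP-705 splicing reporter; GFP fluorescence per well restored by corrected splicing of the IVS2-705 intron in EGFP; % of control where 0% means no effect.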 The procedure, abridged: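 Secondary splice-site specificity test uses HeLa expressing CMV-driven EGFP interrupted by IVS2-705; cells were treated 2 days at 37C with 500 nM antisense PNA as positive control.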
A short description of assay [5]: qHTS Assay for Lipid Storage Modulators (AID 1519; calls by dose curve; as to activity change, negative = inhibition: % is scaled to controls: 0 for no effect and ±100 for the full control effect). The conditions noted are these: Drosophila S3 cells, BODIPY lipid droplet/cell ratio, laser cytometry, cells loaded with oleic acid. The procedure, abridged: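 Cells seeded at 5,000 per well were treated with compounds over a concentration series and loaded with oleic acid (400 uM, as added). Lipid droplet fluorescence (488 nm excitation, 500-530 nm channel) was read by laser-scanning cytometry and normalized to 20 uM Triacsin C.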

The target in assay [6] is Furin (Homo sapiens) (UniProt P09958). Put plainly: Furin counterscreen qHTS for Zika virus inhibitors (AID 1347149). Also: nearly all actives have a fitted effect of over 70% in size. Also: potency is read from the fitted curve at half-maximal effect.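 As to activity change, negative = inhibition: purified recombinant full-length human furin enzyme at 5 nM; fluorescence gain from furin cutting a BOC-RVRR-AMC peptide substrate over 15 min; top concentration of the series differs between compounds; plate controls were no-inhibitor control for no effect and no-enzyme control for full effect.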 The procedure, abridged:
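Counterscreen measures cleavage of 2 microM BOC-RVRR-AMC, below its ~15 microM Km, by 5 nM full-length human furin at pH 7.0 after a 15-min compound preincubation. Inhibition derives from the 15-min fluorescence increase at 37C.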
(In general: Counterscreens check selectivity or assay interference.)

Assay [7] is described as follows: Confirmatory screen NINDS Rhodamine qHTS for Zika virus inhibitors (AID 1347161).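 Also: purified Zika NS2B-NS3 protease with linked NS2B cofactor domain and Rhodamine110 peptide substrate; plate controls were no-inhibitor control for no effect and no-enzyme control for full effect; nearly all actives have a fitted effect of over 60% in size.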 The procedure, abridged: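 Rhodamine110-peptide cleavage (1.5 µM substrate) by 25 nM linked NS2B-NS3 enzyme at pH 8.0 (Tris, Tween 20), after 15 min RT preincubation with compounds; 15-min fluorescence change normalized to controls and Hill-fitted.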
Assay [8] is described as follows: Tertiary RLuc qRT-PCR qHTS assay for Zika virus inhibitors (AID 1347169). Also: top concentration of the series differs between compounds; % is scaled to controls: 0 for no effect and ±100 for the full control effect; nearly all actives have a fitted effect of over 55% in size. The procedure, abridged: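 Vero cells (1,000/well) infected with recombinant ZIKV-RLuc (Cambodian) at MOI 1-2 after compound addition, 48-72 hrs at 37 degrees C. Live-cell Renilla luciferase substrate added; luminescence read after 1-1.5 hrs.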
The nature of assay [9]: ZIKV-mCherry secondary qHTS for Zika virus inhibitors (AID 1347158). Also: top concentration of the series differs between compounds. The method, boiled down: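 Percent infection is the share of Hoechst-identified Vero nuclei with mCherry signal above 450 RFU (3 SD over negative controls). Cells were infected with recombinant ZIKV-mCherry at MOI 1 after compound addition and imaged 48–72 h later.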
For assay [10], the system named is Zika virus NS2B-NS3 protease (linked construct). Put plainly: Confirmatory screen NINDS AMC qHTS for Zika virus inhibitors (AID 1347152).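 Also: AMC fluorescence gain from cleaved Bz-Nle-KRR-AMC substrate over 15 min; top concentration of the series differs between compounds; 0% = no-inhibitor control and -100% = no-enzyme control; nearly all actives have a fitted effect of over 70% in size.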 The procedure, abridged:
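Linked NS2B-NS3 protease, 1 nM, in 10 mM Tris-HCl pH 8.0, 0.01% Tween 20; compounds preincubated 15 min at room temperature. Nle-KRR-AMC 10 microM (Km 18.3 µM); 15-min fluorescence change (340/450 nm) fitted to 4-parameter Hill.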

The test system of assay [11] is Zika virus NS2B-NS3 protease (unlinked complex). The experiment in a line: Confirmatory screen GU AMC qHTS for Zika virus inhibitors (AID 1347153).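 Also: percent inhibition with 0% = no inhibitor control and 100% = no enzyme control; nearly all actives have a fitted effect of over 70% in size.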 The method, boiled down: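 Compounds were preincubated 15 min at room temperature with 25 nM noncovalent NS2B-NS3 protease at pH 8.0; AMC substrate added at 10 microM and 15-min fluorescence gain (340/450 nm) converted to percent inhibition, fitted 4-parameter.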

Assay [12] deals with Zika virus NS2B-NS3 protease (linked construct). Put plainly: 384 well plate NINDS Rhodamine confirmatory qHTS for Zika virus inhibitors (AID 1347164).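 Also: fluorescence from protease cleavage of Ac-LKRR-rhodamine 110 substrate; potency is read from the fitted curve at half-maximal effect; nearly all actives have a fitted effect of over 65% in size.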 The procedure, abridged:
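Linked NS2B-NS3 protease (final 5, 30 or 60 nM) preincubated ~15 minutes with compounds, then 10 microM Ac-LKRR-Rhodamine 110 added. Fluorescence (485/538 nm) read after 25 minutes at room temperature, normalized to no-enzyme and no-inhibitor controls.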

Assay [13] deals with Zika virus NS2B-NS3 protease (linked). Put plainly: 384 well plate NINDS AMC confirmatory qHTS for Zika virus inhibitors (AID 1347163).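 Also: linked protease at 5 30 or 60 nM final depending on run; fluorescence of AMC released from Ac-VKTGKR-AMC peptide cleaved by the protease; top concentration of the series differs between compounds; 0% = no-inhibitor control and -100% = no-enzyme control; nearly all actives have a fitted effect of over 50% in size.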 The procedure, abridged: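 Fluorescence at 355/460 nm was read after 25 minutes of cleavage of 30 microM Ac-VKTGKR-AMC at room temperature, in the dark. Before substrate addition, compounds (up to 1 mM final) sat ~15 minutes with 5, 30 or 60 nM linked protease. Signals were normalized to no-enzyme and no-inhibitor wells.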

For assay [14], the target named is Cytochrome P450 2C9 (Homo sapiens) (UniProt P11712). Put plainly: Cytochrome P450 family 2 subfamily C member 9 (CYP2C9) small molecule antagonists: luciferase biochemical (cell-free) qHTS assay (AID 1645842; active = well fitted curve in the direction sought with a large enough effect in the repeat runs; an effect the other way counts as inactive or inconclusive; also: % is scaled to controls: 0 for no effect and ±100 for the full control effect; nearly all actives have a fitted effect of over 55% in size). The method, boiled down: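 P450-Glo CYP2C9 system: proluciferin substrate with enzyme in mix containing 0.4% BSA, 10 min at room temperature, then NADPH regeneration solution added and incubated 1 h at 37C. Detection reagent stopped reaction; luminescence read after 20 min as RLU.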

Results filed as inconclusive are left out. Active and inactive are the calls of the source. Unless noted, calls follow the shape of the dose curve; as a rule, active = well fitted curve in the direction sought with a large enough effect; inconclusive = small, poorly fitted or top-dose-only effect, or another doubt; inactive = no such curve, though single readings can be large; an effect the other way counts as inactive or inconclusive.

Sequence of Furin (Homo sapiens) (P09958 whole entry, looked up): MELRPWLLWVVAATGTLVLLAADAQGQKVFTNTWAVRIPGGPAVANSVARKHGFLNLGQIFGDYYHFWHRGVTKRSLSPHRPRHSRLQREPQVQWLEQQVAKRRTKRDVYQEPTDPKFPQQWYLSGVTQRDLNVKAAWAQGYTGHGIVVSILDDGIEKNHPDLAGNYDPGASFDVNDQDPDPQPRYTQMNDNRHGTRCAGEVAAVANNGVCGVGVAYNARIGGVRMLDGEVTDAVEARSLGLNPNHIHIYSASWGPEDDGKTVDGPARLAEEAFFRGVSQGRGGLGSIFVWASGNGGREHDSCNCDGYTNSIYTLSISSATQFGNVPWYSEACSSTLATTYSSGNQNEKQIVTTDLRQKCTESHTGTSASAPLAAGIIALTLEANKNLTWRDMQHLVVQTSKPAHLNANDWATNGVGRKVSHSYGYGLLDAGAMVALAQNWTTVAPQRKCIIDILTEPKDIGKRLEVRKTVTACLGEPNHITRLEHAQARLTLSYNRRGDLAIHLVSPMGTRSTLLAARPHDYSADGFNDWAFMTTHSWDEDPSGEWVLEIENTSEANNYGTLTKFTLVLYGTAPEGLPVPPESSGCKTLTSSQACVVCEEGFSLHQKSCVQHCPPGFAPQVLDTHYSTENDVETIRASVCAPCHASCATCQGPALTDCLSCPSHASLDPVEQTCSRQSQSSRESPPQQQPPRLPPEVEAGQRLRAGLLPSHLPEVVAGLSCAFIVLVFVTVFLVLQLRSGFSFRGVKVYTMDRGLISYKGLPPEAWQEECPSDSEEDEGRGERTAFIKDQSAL
Sequence of Cytochrome P450 3A4 (Homo sapiens) (P08684 whole entry, looked up): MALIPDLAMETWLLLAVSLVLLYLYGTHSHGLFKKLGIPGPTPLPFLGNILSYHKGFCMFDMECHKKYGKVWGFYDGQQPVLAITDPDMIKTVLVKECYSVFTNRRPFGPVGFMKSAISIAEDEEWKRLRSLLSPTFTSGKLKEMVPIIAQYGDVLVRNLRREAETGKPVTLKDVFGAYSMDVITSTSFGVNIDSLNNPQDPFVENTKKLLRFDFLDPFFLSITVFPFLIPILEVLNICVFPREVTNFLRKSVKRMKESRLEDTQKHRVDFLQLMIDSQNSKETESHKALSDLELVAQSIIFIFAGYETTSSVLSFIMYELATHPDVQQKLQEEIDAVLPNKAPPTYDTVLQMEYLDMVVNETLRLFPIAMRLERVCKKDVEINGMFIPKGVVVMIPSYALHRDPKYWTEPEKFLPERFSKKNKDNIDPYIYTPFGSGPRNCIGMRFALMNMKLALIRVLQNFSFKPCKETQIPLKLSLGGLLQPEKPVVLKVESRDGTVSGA
Sequence of Cytochrome P450 2C9 (Homo sapiens) (P11712 whole entry, looked up): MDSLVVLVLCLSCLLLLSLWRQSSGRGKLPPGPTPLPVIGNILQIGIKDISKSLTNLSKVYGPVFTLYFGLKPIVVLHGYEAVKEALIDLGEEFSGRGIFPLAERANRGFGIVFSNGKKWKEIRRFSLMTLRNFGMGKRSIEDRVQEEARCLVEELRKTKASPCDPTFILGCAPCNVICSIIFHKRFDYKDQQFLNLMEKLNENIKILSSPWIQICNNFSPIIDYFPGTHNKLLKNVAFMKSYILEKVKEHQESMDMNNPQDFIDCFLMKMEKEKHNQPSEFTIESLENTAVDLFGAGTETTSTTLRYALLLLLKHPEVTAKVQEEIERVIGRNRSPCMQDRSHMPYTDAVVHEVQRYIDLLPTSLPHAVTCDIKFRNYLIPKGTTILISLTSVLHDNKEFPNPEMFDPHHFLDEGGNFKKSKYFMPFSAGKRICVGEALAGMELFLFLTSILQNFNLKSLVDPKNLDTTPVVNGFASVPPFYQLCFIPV

Take `O=C1C=CC(=O)c2c(O)c(Cl)c(Cl)c(O)c21`: in [1], the Potency was 31.6 µM (active). The Potency entry in [2], in [6], in assay [7] and in assay [8] was “inactive” each time. Also, the compound was classed as inactive in assay [3] and in [4]. In [5] (at 57.5 µM (top of the series)), the activity change, negative = inhibition is 5.17% (inactive). Besides, the max response in assay [5] (measured here: cell count channel max response) came to 0.303%; in assay [5] (measured here: lipid channel max response), 7.95%.

In the case of `COc1ccc(C(=O)Nc2ccc(C(=O)OCc3cc(=O)n4nc(C(C)C)sc4n3)cc2)cc1`, the Potency in assay [6] was 59.1 µM (active). The Potency result in assay [9] and in assay [8] was “inactive” each time.

Take `O=S(=O)(N[C@H]1CO[C@H]2[C@@H]1OC[C@@H]2n1nnnc1-c1ccc2c(c1)OCO2)c1ccc2ccccc2c1`: the Potency result in assay [10] and in assay [11] was “inactive” each time.

For `Cc1cccc(OCC(=O)Nc2ccc(C(=O)OCc3cc(=O)n4nc(C5CC5)sc4n3)cc2)c1`, the Potency entry in assay [6] and in assay [8] was “inactive” throughout.

For the compound `CCOc1ccc(S(=O)(=O)Nc2cc3c(C(=O)OCc4ccccc4)c(C)oc3c3ccccc23)cc1`, the Potency result in [6] and in [9] was “inactive” each time. Further, the Potency in assay [12] is 316 µM (active).

As to `Cc1ccc(-c2nnc(Nc3ccccc3)c3ccccc23)cc1S(=O)(=O)NCc1nc2ccccc2[nH]1`, the Potency in [6] is 41.8 µM (active). The Potency result in assay [9], in assay [13] and in [14] was “inactive” each time.

In the case of `Cc1oc2c(cc(NS(=O)(=O)c3ccc(F)cc3)c3ccccc32)c1C(=O)OCc1ccccc1`, the Potency result in [6] and in [9] was “inactive” each time. In addition, in assay [12], the Potency was 158 µM (active).
